Assay [1] in a line: NCI Yeast Anticancer Drug Screen. Data for the rad50 strain (AID 155).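 Also: 0% = growth of vehicle-only cultures of the same strain.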 Particulars: S. cerevisiae rad50 strain growth inhibition, stronger effect = higher value. The essentials:
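DNA repair mutant yeast, compound exposure, growth read-out; inhibition is taken relative to vehicle.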

The nature of assay [2]: NCI Yeast Anticancer Drug Screen. Data for the mec2-1 strain (AID 157). Conditions: S. cerevisiae mec2-1 strain, stronger effect = higher value. The procedure, abridged:
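Cells of the genetically defined mec2-1 yeast strain are incubated with test compound. Inhibition of growth is calculated against vehicle-treated controls.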

The nature of assay [3]: NCI Yeast Anticancer Drug Screen. Data for the sgs1 mgt1 strain (AID 161).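 Also: 0% = growth of cultures given vehicle only.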 Conditions: S. cerevisiae sgs1 mgt1 strain, stronger effect = higher value. The essentials: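 Mutant yeast exposed to compound; growth scored against vehicle-only wells.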
The nature of assay [4]: NCI Yeast Anticancer Drug Screen. Data for the cln2 rad14 strain (AID 165).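 Also: 0% = growth equal to vehicle treated cultures.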 Conditions: S. cerevisiae cln2 rad14 strain, stronger effect = higher value. The essentials:
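The screen exposed genetically defined yeast (cln2 rad14) to test compounds and scored growth inhibition relative to vehicle-treated controls.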

Assay [5] in a line: NCI Yeast Anticancer Drug Screen. Data for the bub3 strain (AID 167). Particulars: S. cerevisiae bub3 mutant strain, stronger effect = higher value. The procedure, abridged: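 In this screen, a yeast mutant lacking normal mitotic checkpoint function is challenged with compound. Relative growth versus vehicle gives the inhibition value.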
The nature of assay [6]: NCI Yeast Anticancer Drug Screen. Data for the mlh1 rad18 strain (AID 175). Conditions: S. cerevisiae mlh1 rad18 strain growth inhibition, stronger effect = higher value. The essentials: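 Compound-treated yeast growth, normalised to vehicle controls. Strain bears defined DNA repair mutations.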
Where [7] appears, read: at 5.0 µM (retest, dose inferred, filed as 0.5).
The mark [8] stands for this setting: at 50.0 µM (retest, dose inferred, filed as 5.0).

Here are results for ten compounds from PubChem BioAssay (NCI).

About 79,000 compounds went through this panel and 15% of them were active in at least one assay; those are over-represented in the sample as a whole. A number with no mark means an inactive call. The source made the active and inactive calls. Rule as the data show it: active = growth inhibition above about 70%; inactive = the rest.

`COc1ccc(CN2CCCN(Cc3ccc(OC)cc3OC)C2c2ccc(N(CCCl)CCCl)cc2)c(OC)c1`: the growth inhibition in assay [1] (setting [7]) was 2%; in assay [1] (setting [8]) it was 49%; in assay [1] (at 50.0 µM), 71% (active); in assay [2] (setting [7]) it was -9%; in assay [2] (setting [8]), 8%; in assay [2] (at 50.0 µM) it was 22.8%. In addition, the growth inhibition in assay [3] (setting [7]) was -5%; in assay [3] (setting [8]) it was 42%; in assay [3] (at 50.0 µM), 60.8%; in assay [4] (setting [7]), -8%; in assay [4] (setting [8]) it was 43%; in assay [4] (at 50.0 µM), 30.3%. Moreover, the growth inhibition in assay [5] (setting [7]) is -8%; in assay [5] (setting [8]), -3%; in assay [5] (at 50.0 µM), 5.25%; in assay [6] (setting [7]), 55%; in assay [6] (setting [8]), 95% (active); in assay [6] (at 50.0 µM), 53.9%.

As for `CCOC(=O)[C]1([Pb]([CH3])([CH3])[CH3])N=NC(C(=O)OC)=C1C(=O)OC` (stereo not given), the growth inhibition in assay [1] (setting [7]) was 6%; in assay [1] (setting [8]), 32%; in assay [1] (at 50.0 µM), 68.8%; in assay [2] (setting [7]), -1%; in assay [2] (setting [8]), -14%; in assay [2] (at 50.0 µM), -2.15%. For the same compound, the growth inhibition in assay [3] (setting [7]) was 2%; in assay [3] (setting [8]), 22%; in assay [3] (at 50.0 µM), 29.8%; in assay [4] (setting [7]) it was 4%; in assay [4] (setting [8]), 5%; in assay [4] (at 50.0 µM), 14.2%. Also, the growth inhibition in assay [5] (setting [7]) was -2%; in assay [5] (setting [8]), 32%; in assay [5] (at 50.0 µM), 15.9%; in assay [6] (setting [7]), 1%; in assay [6] (setting [8]) it was -2%; in assay [6] (at 50.0 µM) it was 30.7%.

As to `COC1CCC(OC2CC(C3(C)CCC4(CC(O)C(C)C(C(C)/C=C(\C)C(=O)C(C)CC(C)C(=O)O)O4)O3)OC3(OC(C4OC(O)(CO)C(C)CC4C)CC3C)C2C)OC1C` (stereo not given), the growth inhibition in assay [1] (setting [7]) is 7%; in assay [1] (setting [8]), 85% (active); in assay [1] (at 50.0 µM) it was 61.1%; in assay [2] (setting [7]), 19%; in assay [2] (setting [8]), 83% (active); in assay [2] (at 50.0 µM), 71.8% (active). For the same compound, the growth inhibition in assay [3] (setting [7]) is 23%; in assay [3] (setting [8]), 83% (active); in assay [3] (at 50.0 µM), 63.1%; in assay [4] (setting [7]), 65%; in assay [4] (setting [8]) it was 92% (active); in assay [4] (at 50.0 µM), 68.6%. The growth inhibition in assay [5] (setting [7]) was -5%; in assay [5] (setting [8]), 59%; in assay [5] (at 50.0 µM), 58.1%; in assay [6] (setting [7]) it was 22%; in assay [6] (setting [8]), 73% (active); in assay [6] (at 50.0 µM) it was 69.4%.

For `CC12CCC(=O)C=C1CCC1C2CCC2(C)C(O[Si](C)(C)OC3CCC4C5CCC6=CC(=O)CCC6(C)C5CCC34C)CCC12` (stereo not given), the growth inhibition in assay [1] (setting [7]) was 3%; in assay [1] (setting [8]) it was 44%; in assay [1] (at 50.0 µM), 98.8% (active); in assay [2] (setting [7]), -12%; in assay [2] (setting [8]) it was 16%; in assay [2] (at 50.0 µM) it was 98.7% (active). Besides, the growth inhibition in assay [3] (setting [7]) was 0%; in assay [3] (setting [8]), 37%; in assay [3] (at 50.0 µM), 95.8% (active); in assay [4] (setting [7]) it was 1%; in assay [4] (setting [8]) it was 33%; in assay [4] (at 50.0 µM), 58.4%. Further, the growth inhibition in assay [5] (setting [7]) is -1%; in assay [5] (setting [8]) it was 0%; in assay [5] (at 50.0 µM), 97.1% (active); in assay [6] (setting [7]), 6%; in assay [6] (setting [8]), 53%; in assay [6] (at 50.0 µM), 96.8% (active).

Regarding `CC(=N\O)/C(C)=N/O.CC(=N\O)/C(C)=N/O.CC(=N\O)/C(C)=N/O.CC(=N\O)/C(C)=N/O.[CH3-].[CH3-].[Co].[Co]`, the growth inhibition is 15% in assay [1] (setting [7]); 25% in assay [1] (setting [8]); 46.5% in assay [1] (at 50.0 µM); 8% in assay [2] (setting [7]); 17% in assay [2] (setting [8]); 24.6% in assay [2] (at 50.0 µM). For the same compound, the growth inhibition in assay [3] (setting [7]) was 21%; in assay [3] (setting [8]) it was 18%; in assay [3] (at 50.0 µM), 30.1%; in assay [4] (setting [7]) it was 11%; in assay [4] (setting [8]), 24%; in assay [4] (at 50.0 µM), 2.8%. In addition, the growth inhibition in assay [5] (setting [7]) was -1%; in assay [5] (setting [8]), 13%; in assay [5] (at 50.0 µM), -12.7%; in assay [6] (setting [7]) it was 14%; in assay [6] (setting [8]) it was 39%; in assay [6] (at 50.0 µM) it was 63.6%.

With `COc1ccc([As]=[As]c2ccc(OC)c(I)c2)cc1I` (stereo not given), the growth inhibition in assay [1] (setting [7]) was 98% (active); in assay [1] (setting [8]), 99% (active); in assay [1] (at 50.0 µM), 99.7% (active); in assay [2] (setting [7]), 100% (active); in assay [2] (setting [8]), 100% (active); in assay [2] (at 50.0 µM), 99.8% (active). The growth inhibition was 99% (active) in assay [3] (setting [7]); 100% (active) in assay [3] (setting [8]); 99.8% (active) in assay [3] (at 50.0 µM); 98% (active) in assay [4] (setting [7]); 98% (active) in assay [4] (setting [8]); 99.8% (active) in assay [4] (at 50.0 µM). The growth inhibition in assay [5] (setting [7]) is 99% (active); in assay [5] (setting [8]), 99% (active); in assay [5] (at 50.0 µM), 99.6% (active); in assay [6] (setting [7]), 99% (active); in assay [6] (setting [8]), 99% (active); in assay [6] (at 50.0 µM) it was 99.7% (active).

For the compound `C=C1C(C)C2C(Cc3ccccc3)NC(=O)C23C(OC(C)=O)/C=C/C(C)(O)CC(C)C/C=C/C3C1O` (stereo not given), the growth inhibition in assay [1] (setting [7]) was 85% (active); in assay [1] (setting [8]), 98% (active); in assay [1] (at 50.0 µM), 91.5% (active); in assay [2] (setting [7]), 94% (active); in assay [2] (setting [8]), 99% (active); in assay [2] (at 50.0 µM), 92.5% (active). For the same compound, the growth inhibition was 86% (active) in assay [3] (setting [7]); 99% (active) in assay [3] (setting [8]); 91.5% (active) in assay [3] (at 50.0 µM); 86% (active) in assay [4] (setting [7]); 97% (active) in assay [4] (setting [8]); 90.7% (active) in assay [4] (at 50.0 µM). In addition, the growth inhibition in assay [5] (setting [7]) was 92% (active); in assay [5] (setting [8]), 99% (active); in assay [5] (at 50.0 µM), 90.9% (active); in assay [6] (setting [7]), 95% (active); in assay [6] (setting [8]), 99% (active); in assay [6] (at 50.0 µM), 89.4% (active).

With `CC1=C(N2CC2)C(=O)c2nc3n(c2C1=O)CCC3OC(=O)CCl` (stereo not given), the growth inhibition in assay [1] (setting [7]) was 28%; in assay [1] (setting [8]), 61%; in assay [1] (at 50.0 µM), 46.5%; in assay [2] (setting [7]) it was 6%; in assay [2] (setting [8]) it was 47%; in assay [2] (at 50.0 µM), 57%. Moreover, the growth inhibition is 18% in assay [3] (setting [7]); 60% in assay [3] (setting [8]); 72.2% (active) in assay [3] (at 50.0 µM); 5% in assay [4] (setting [7]); 31% in assay [4] (setting [8]); 57.9% in assay [4] (at 50.0 µM). The growth inhibition in assay [5] (setting [7]) was 24%; in assay [5] (setting [8]), 19%; in assay [5] (at 50.0 µM) it was 6%; in assay [6] (setting [7]), 23%; in assay [6] (setting [8]) it was 67%; in assay [6] (at 50.0 µM), 66.1%.

For `OC1C2[C@@H](O)CCCN2C[C@@H](O)[C@H]1O` (stereo not given in full), the growth inhibition in assay [1] (setting [7]) was 15%; in assay [1] (setting [8]), 21%; in assay [1] (at 50.0 µM) it was -45.2%; in assay [2] (setting [7]), 11%; in assay [2] (setting [8]), 13%; in assay [2] (at 50.0 µM), -59%. Also, the growth inhibition in assay [3] (setting [7]) was 5%; in assay [3] (setting [8]) it was 14%; in assay [3] (at 50.0 µM), -34.5%; in assay [4] (setting [7]), 5%; in assay [4] (setting [8]) it was 20%; in assay [4] (at 50.0 µM) it was 8.4%. The growth inhibition in assay [5] (setting [7]) is 6%; in assay [5] (setting [8]), 8%; in assay [5] (at 50.0 µM), 4.95%; in assay [6] (setting [7]), 14%; in assay [6] (setting [8]), 58%; in assay [6] (at 50.0 µM) it was -15.3%.

In the case of `C#CCN1C(=O)N(CC#C)C(=O)C(CC#C)(C(CC=C)c2ccccc2)C1=O` (stereo not given), the growth inhibition in assay [1] (setting [7]) was 1%; in assay [1] (setting [8]), 96% (active); in assay [1] (at 50.0 µM), 57.3%; in assay [2] (setting [7]) it was 2%; in assay [2] (setting [8]), 97% (active); in assay [2] (at 50.0 µM), 26.6%. Moreover, the growth inhibition was -1% in assay [3] (setting [7]); 97% (active) in assay [3] (setting [8]); 66.5% in assay [3] (at 50.0 µM); 16% in assay [4] (setting [7]); 95% (active) in assay [4] (setting [8]); 58.5% in assay [4] (at 50.0 µM). In addition, the growth inhibition is 9% in assay [5] (setting [7]); 98% (active) in assay [5] (setting [8]); 59% in assay [5] (at 50.0 µM); -23% in assay [6] (setting [7]); 97% (active) in assay [6] (setting [8]); 53.4% in assay [6] (at 50.0 µM).
